Shown are actives, neighbours in structure and some others; about 3.2% of the full set was active somewhere.
ERAP1 inh – blocks human ERAP1 aminopeptidase activity; Q9NZ08; inhibition, % at 10.7 µM; AID 652197; 340,000 tested, 0.15% active; recombinant ERAP1, Leu-AMC fluorescence, 60 min;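 active = mean replicate inhibition of at least 30%, or all replicates individually reaching that 30% level; inactive = mean below 30% and not every replicate reaching it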;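 also: 0% = neutral control wells and 100% = L-leucinethiol positive control wells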
Target sequence (Q9NZ08 whole entry, looked up): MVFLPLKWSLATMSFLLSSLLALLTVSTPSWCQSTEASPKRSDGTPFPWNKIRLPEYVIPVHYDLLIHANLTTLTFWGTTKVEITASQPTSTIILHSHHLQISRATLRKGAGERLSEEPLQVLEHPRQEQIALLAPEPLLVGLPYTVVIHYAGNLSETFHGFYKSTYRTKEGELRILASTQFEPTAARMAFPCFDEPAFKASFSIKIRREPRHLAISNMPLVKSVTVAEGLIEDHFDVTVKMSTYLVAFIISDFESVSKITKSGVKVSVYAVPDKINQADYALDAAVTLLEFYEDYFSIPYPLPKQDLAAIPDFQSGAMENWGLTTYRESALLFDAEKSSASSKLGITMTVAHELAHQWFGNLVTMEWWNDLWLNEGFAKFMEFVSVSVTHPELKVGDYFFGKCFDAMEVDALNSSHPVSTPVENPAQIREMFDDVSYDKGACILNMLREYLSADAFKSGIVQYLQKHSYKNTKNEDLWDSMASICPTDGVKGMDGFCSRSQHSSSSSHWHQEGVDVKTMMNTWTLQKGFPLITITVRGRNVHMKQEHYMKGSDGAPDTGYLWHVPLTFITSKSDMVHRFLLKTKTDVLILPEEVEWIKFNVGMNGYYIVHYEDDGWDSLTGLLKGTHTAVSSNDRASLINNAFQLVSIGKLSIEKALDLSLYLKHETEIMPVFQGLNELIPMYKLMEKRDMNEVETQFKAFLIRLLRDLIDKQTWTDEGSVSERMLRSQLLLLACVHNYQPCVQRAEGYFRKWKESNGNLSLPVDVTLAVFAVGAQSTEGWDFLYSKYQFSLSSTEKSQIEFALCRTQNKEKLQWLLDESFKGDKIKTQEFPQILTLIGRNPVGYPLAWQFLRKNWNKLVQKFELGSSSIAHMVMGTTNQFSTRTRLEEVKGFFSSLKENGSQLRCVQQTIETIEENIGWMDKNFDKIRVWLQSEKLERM
rRNA inh HTS – inhibits bacterial ribosomal RNA function over humanized ribosomes | AID 720706 | GFP signal change (wild-type ribosome), % (concentration not given with the values) | E. coli WT GFP vs humanized-ribosome RFP mutants, fluorescence, 24 h; hits give low values; DMSO median 0, no signal -100 | 350,000 tested, 1.6% active;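 active = significant combined selectivity score with lowered wild-type GFP, culture density cut under 30%, mutant RFP and density less affected; inactive = any of these conditions unmet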
CaV13 ICDI inh – Primary screen for inhibitors of IQ motif and Ca2+-dependent inactivation inhibitor domain binding in CACNA1D, Förster resonance energy transfer in living cells, …; HEK cells, CFP/YFP FRET ICDI-IQ, plate reader, 10 min; percent FRET-ratio fall versus neutral wells; 340,000 tested, 0.098% active; inhibition, % at 12.3 µM; AID 743397;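 active = mean replicate inhibition of at least 30% and at least 1% of replicates passing that level; inconclusive = only one of the two criteria is met; inactive = neither criterion is met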;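 also: 0% = median of the neutral control wells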
INS-1E GSIS act – GLuc luminescence reporter in INS-1E cells, primary screen for activators of glucose-dependent secretion of insulin. INS-1E GLuc reporter insulin secretion, 2-3 h. activation, % at 16.6 µM. 370,000 tested, 0.61% active. AID 743287;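 active = lowest replicate activation of at least 40%, so every replicate reaches that level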;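 also: 0% = median of neutral control wells and 100% = median of IBMX positive control wells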
PGC1a acetyl inh – lowers PGC1a acetylation signal in U2OS cells. AlphaScreen anti-acetyl-lysine; with virally co-expressed GCN5 acetyltransferase. AID 651687. inhibition, % at 15.6 µM. 350,000 tested, 0.17% active;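 active = every replicate shows inhibition of at least 40%; inconclusive = mean inhibition at least 40% but some replicate below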;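 also: 0% = neutral control wells and 100% = positive control wells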
DENV2 CPE – protects cells from dengue virus 2 cytopathic effect | DENV2-infected cells, cytopathic effect rescue, plate reader | AID 651640 | 350,000 tested, 1.7% active | CPE inhibition, % at 9.99 µM; in the data active = CPE inhibition above about 20%, passing the limit was not always enough; inconclusive = no clear call, values can overlap the other calls; tested in BHK-21 cells;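 also: 0% = median of neutral control wells and 100% = median of positive control wells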
The depositor's hits bear a star; ? = inconclusive; . = not tested or not shown.

SMILES	ERAP1 inh	rRNA inh HTS	CaV13 ICDI inh	INS-1E GSIS act	PGC1a acetyl inh	DENV2 CPE
COC(=O)[C@H](Cc1c[nH]c2ccccc12)NCc1cccc(B(O)O)c1	.	-23.9*	-6.5	-2.3	-8.3	-11.2
CCCNC(=O)N(C)C[C@H]1Oc2cc(C#C[C@H](C)O)ccc2S(=O)(=O)N([C@H](C)CO)C[C@H]1C	.	6.7	.	16.6	18.4	42.3*
Cc1nc(Sc2ccc(Cl)cc2)c(C#N)c(C)c1[N+](=O)[O-]	0.5	-20.2*	-5.1	10.4	-26.3	17.3
CO[C@@H]1CN(C)C(=O)c2cc(NS(=O)(=O)c3ccc(Cl)cc3)ccc2OC[C@@H](C)N(C(=O)NC(C)C)C[C@@H]1C	.	-1.3	.	2.3	-8.2	.
Cc1cccc(NC(=O)c2c([N+](=O)[O-])c(C(C)(C)C)nn2C)c1	-0.1	13.2	-4.5	0.5	.	8.7
COc1cc(N/N=C(\C)c2ccc(O)c(C)c2)nc(-c2ccccc2)n1	10.1	-37.0*	-6.4	-3.2	-16.6	.
N#C[C@@H]1[C@H](c2ccccc2/C=C/c2ccccc2)[C@H](CO)N1S(=O)(=O)c1ccccc1	1.6	-5.1	.	-21.2	-6.9	-7.9
CNNC(=S)Nc1cccc(C(F)(F)F)c1	-2.9	.	-19.8	.	-14.1	1.7
C[C@H](CO)N1C[C@H](C)[C@@H](CN(C)C(=O)Nc2ccccc2)Oc2ccc(NS(=O)(=O)c3ccc(Cl)cc3)cc2CC1=O	2.6	2.6	.	-1.8	2.6	58.3*
Cc1nnc2n1N=CC=C(c1ccccc1)S2	0.0	2.7	-4.5	41.4*	.	.
CCC(=O)N[C@@H]1CC[C@@H](CC(=O)NCc2cc(F)cc(F)c2)O[C@H]1CO	0.0	3.1	.	3.0	11.5	-1.6
c1cncc(CNc2ncnc3ccc(-c4ccoc4)cc23)c1	-2.8	0.0	5.8	.	55.1*	?
C[C@@H]1CCCCO[C@@H](CN(C)S(C)(=O)=O)[C@H](C)CN([C@@H](C)CO)C(=O)c2cc(NS(=O)(=O)c3ccc(Cl)cc3)ccc2O1	-2.0	-3.2	.	-3.1	-14.9	83.8*
CO[C@H]1CN(C)C(=O)c2cc(NC(=O)Nc3ccccc3Cl)ccc2OC[C@@H](C)NC[C@H]1C	0.7	0.5	.	-14.3	3.4	20.4*
C[C@@H]1CN([C@H](C)CO)C(=O)c2cccc(NS(=O)(=O)c3cccs3)c2O[C@@H]1CN(C)C(=O)NC1CCCCC1	-4.5	-1.2	.	-0.5	-12.6	?
CCCNC(=O)N1[C@H](CO)[C@H](c2ccc(C#CC3CC3)cc2)[C@H]1CNC	.	-1.5	.	-3.1	.	.
Brc1ccc(CN2CCN(c3ccccc3)CC2)o1	-1.0	2.1	-1.0	.	9.1	8.4
CCOC(=O)c1[nH]c2ccccc2c1NC(=O)c1ccc2c(c1)OCO2	-4.4	9.3	-6.8	.	-2.0	40.3*
COc1ccc(/C=C/C(=O)NC(=S)NN2CCCCC2c2cccnc2)cc1OC (stereo not drawn)	-1.3	0.6	-4.6	70.1*	.	6.9
O=C(COC(=O)c1ccc([N+](=O)[O-])o1)Nc1ccc(N2CCOCC2)cc1	0.3	8.0	-13.7	-10.7	.	-2.5
Cc1ccccc1Nc1nc(N)nc(COC(=O)c2cccc(S(=O)(=O)N(C)C)c2)n1	0.6	-17.3*	-2.4	1.4	-5.0	-0.9
CC(C)(O)C#Cc1ccc([C@H]2[C@H]3CN(C(=O)c4ccc(F)cc4)CCCCN3[C@H]2CO)cc1	2.4	0.7	.	9.7	8.4	-1.8
Cc1c(CC(=O)O)c(=O)oc2c(C)c(OCc3ccccc3Br)ccc12	-1.3	-2.5	-19.0	41.2*	-4.7	-3.8
CCN(CC)C(=O)c1ncn(C)c1C(=O)N(CC)CC	107.3*	-7.6	-4.5	-1.8	1.7	3.6
C[C@@H]1CCCCO[C@@H](CN(C)Cc2ccc(C(=O)Nc3ccccc3N)cc2)[C@@H](C)CN([C@@H](C)CO)C(=O)c2cc(N(C)C)ccc2O1	.	3.8	.	0.1	.	.
SMILES	ERAP1 inh	rRNA inh HTS	CaV13 ICDI inh	INS-1E GSIS act	PGC1a acetyl inh	DENV2 CPE
O=C(CNC(=O)C(c1ccccc1)c1ccccc1)N/N=C/c1ccc(O)cc1O	-3.3	-19.9*	3.8	-29.1	.	2.5
CCCC(=O)Nc1ccc2c(c1)OC[C@@H](C)N(Cc1ccncc1)C[C@H](C)[C@@H](OC)CN(C)C2=O	4.9	-1.7	.	19.0	.	25.2*
CCC(=O)Nc1ccc2c(c1)C(=O)N(C)C[C@H](OC)[C@@H](C)CN(CCC(F)(F)F)[C@@H](C)CO2	-1.6	0.4	.	3.2	-1.1	3.6
C[C@@H]1CN([C@H](C)CO)C(=O)c2cc(NS(=O)(=O)c3ccc(F)cc3)ccc2O[C@@H]1CN(C)S(=O)(=O)c1cccs1	-2.8	-0.1	.	-24.4	-3.9	-4.2
COc1ccc(C(=O)Nc2cc(C(=O)O)cc(C(=O)O)c2)cc1Cl	0.9	11.2	0.8	-5.6	-15.2	14.1
O=C(C[C@@H]1CC[C@@H](NC(=O)NC2CCCCC2)[C@@H](CO)O1)NCc1ccc(F)cc1	-0.3	0.4	.	5.9	11.2	39.3*
CO[C@H]1CN(C)C(=O)c2cc(NC(C)=O)ccc2OC[C@@H](C)N(C(=O)CC2CC2)C[C@@H]1C	0.1	1.6	.	-3.3	-0.5	-5.1
COc1ccc2c3c([nH]c2c1)[C@@H](CO)N(C(=O)NC(C)C)CC31CN(C(=O)NC(C)C)C1	3.5	2.5	.	4.1	.	46.9*
Cc1noc(C)c1NC(=O)N(C)C[C@@H]1OCCCC[C@H](C)Oc2ccc(NS(=O)(=O)c3ccc(Cl)cc3)cc2C(=O)N([C@H](C)CO)C[C@@H]1C	-4.0	-2.9	.	-11.4	13.8	32.2*
O=S(=O)(c1ccccc1)N1CC[C@@H]2[C@H]1c1cc(C#CC3CCCCC3)ccc1N[C@@H]2CO	-3.7	-2.5	.	-6.7	-8.2	28.4*
C[C@@H]1CN([C@@H](C)CO)C(=O)Cc2cc(NC(=O)CCC(F)(F)F)ccc2O[C@H]1CN(C)S(=O)(=O)c1ccc(F)cc1	-0.5	-2.5	.	10.3	5.8	9.7
CCOc1ccc(NC(=S)N=Nc2c(O)[nH]c3ccccc23)cc1	0.7	-11.0	-6.9	-15.2	.	-4.9
COc1ccccc1NS(=O)(=O)c1ccc2[nH]c(=O)[nH]c2c1	-0.7	17.3	-19.9	14.8	.	-4.1
COc1ccc(CNCCC(c2ccc(OC(C)C)cc2)C(C)C)cc1OC (stereo not drawn)	.	.	-8.2	-19.6	2.6	.
C[N+]12CCCCC1C(COC(=O)c1ccc3c(c1)OCO3)CCC2 (stereo not drawn)	30.6*	11.2	-9.0	6.8	-35.8	13.8

Bioassay records (PubChem)
